Values joined by “and” are separate entries in the source; they are usually repeats but may differ in a detail not shown here. Equal entries are not always repeated. Out of some 83,000 compounds screened, about 780 (0.94%) were called active.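 Rule for the calls: active = mean inhibition of at least 50% with a set share of replicates also reaching that level; inconclusive = no clear call, values can overlap the other calls; inactive = the rest.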 Shown is part of a subset that was picked to be rich in actives. Where a structure was tested more than once in an assay, its records may differ in their call.
Experiment: CD40 pathway blockade in BL2 B cells – cell-based, luciferase reporter, single point, primary screen (AID 1053188);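 note: 0% = neutral control wells and 100% = IKK inhibitor VII at 50 µM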
Conditions: BL2 NF-kB luciferase reporter, CD40L-induced, 4 h, stronger effect = higher value; at 10 µM unless noted

inhibition, inactive:
O=C(Cc1ccc(Cl)cc1)c1ccccc1 -54.5%
C/C=C/c1ccc(C2[C@H]3CNC[C@@H]2N3Cc2cccc(F)c2)cc1 (stereo not given in full) 0.374% and -2.51%
CCCC#Cc1ccc([C@@H]2[C@@H](C#N)N(C(=O)C3CCCC3)[C@@H]2CO)cc1 4.81%
COc1cc(OC)cc(C(=O)N[C@H](C(=O)NNC(=O)c2ccc(Br)cc2)C(C)C)c1 -11.4%
Cc1ccc(S(=O)(=O)NCCC(=O)NNC(=O)C2COc3ccccc3O2)cc1 (stereo not given) -6.13%
Cc1ccc(S(=O)(=O)c2ccc(Oc3ccccc3)cc2)cc1 1.57%
COc1ccc(CCNC(=O)CN(c2ccccc2)S(=O)(=O)c2ccccc2)cc1 11.3%
CS(=O)(=O)N1[C@@H](C#N)[C@H](c2ccc(C#CC3CCCCC3)cc2)[C@@H]1CO -1.7%
O=C(Nc1ccc2c(c1)OCCO2)C1CCCN(c2ncccn2)C1 (stereo not given) -6.73%
CC1Cc2ccccc2N1S(=O)(=O)c1cccc(C(=O)NCC(c2ccco2)N2CCCC2)c1 (stereo not given) 8.41%
O=C(COC(=O)c1ccccn1)NNC(=O)c1ccc([N+](=O)[O-])cc1 0.903%
Cn1cnc(S(=O)(=O)N2C[C@@H]3N[C@H](C2)C3c2ccc(/C=C/c3ccccc3)cc2)c1 (stereo not given in full) -5.55% and 3.57%
COc1ccccc1C(=O)NNC(=O)c1ccc(NC(=O)c2ccccc2)cc1 11.1%
Cc1ccc(S(=O)(=O)N2CCN(C(=O)Cc3sc(C)nc3-c3ccc(F)cc3)CC2)c(C)c1 -8.23%
O=C(NCC1CCCO1)c1ccc(S(=O)(=O)Nc2ccc(F)cc2)cc1 (stereo not given) 7.17%
C/C=C/c1cccc(-c2nc(C(=O)NCCN3CCCC3)cc3c2[C@@H](CCO)N([S@](=O)C(C)(C)C)C3)c1 -2.95%
CC(C)(Oc1ccc(Cl)cc1)C(=O)OCC(=O)NCCc1ccc(S(N)(=O)=O)cc1 11.6%
Cc1noc(C)c1S(=O)(=O)Nc1ccc2c(c1)C(=O)N([C@@H](C)CO)C[C@@H](C)[C@H](CN(C)C(=O)Nc1cccc3ccccc13)OCCCC[C@H](C)O2 8.4% [at 25 µM]
O=C(COc1ccccc1)Nc1ccc(C(=O)N2CCCC2)cc1 -10.1%
NC(=O)COC(=O)c1sc2cc(F)ccc2c1Cl -6.93%
CCCNC(=O)C1CC(=O)N(c2ccc(OCc3ccccc3)cc2)C1 (stereo not given) -7.3%
CC(C)NC(=O)N(C)C[C@H]1Oc2ccc(NS(C)(=O)=O)cc2C(=O)N(C)C[C@@H]1C 0.384%
Cc1nnsc1C(=O)N/N=C/c1ccccc1Cl 25%
COC(=O)C1=C(N)Oc2c(oc(CO)cc2=O)C1c1c(F)cccc1Cl (stereo not given) 1.5%
O=C(CSc1nnc(-c2ccc([N+](=O)[O-])cc2)o1)Nc1ccccn1 -47.6%
CN(CC(=O)Nc1ccc(OC(F)(F)F)cc1)C(=O)C1CCC1 -5.45%
O=C(Cn1cnc([N+](=O)[O-])n1)NCCc1ccccc1 -4.08%
COc1ccc(S(=O)(=O)N2CCOCC2)cc1NC(=O)CSc1cc(C)ccc1C 2.01%
Cc1cc(C)c2nc(N3CCC(C(=O)NCCN4CCOCC4)CC3)sc2c1 -16.5%
CC(=O)c1cc(C#N)c(N2CCCCC2)nc1C 12.8%
CS(=O)(=O)N1CCN(CC(=O)NC2CCCC2)CC1 4.72%
Cc1nnc(CN(C)Cc2cn[nH]c2-c2ccc(-c3ccccc3)cc2)o1 -39%
CC(OC(=O)C1CC(=O)N(Cc2ccccc2)C1)C(=O)Nc1ccccc1[N+](=O)[O-] (stereo not given) 7.76%
Cc1ccnc(Nc2nc3ccccc3s2)n1 -62.3%
OCCN1CCN(CCO)C1=S 4.32%
CC1CCCN(C(=O)c2cc(-c3ccco3)nc3ccccc23)C1 (stereo not given) -1.36%
CC(C)N(Cc1nnc(-c2ccc(Cl)cc2)o1)C(=O)C1=COCCO1 3.68%
O=C(CCCCCCCC(=O)N1CCCCC1)N1CCCCC1 -9.37%
O=C(Nc1ccc([N+](=O)[O-])cc1)OCCc1ccccn1 -49.3%
CC(C)N(C(=O)CN1CCN(S(=O)(=O)c2ccc(Br)s2)CC1)C(C)C 3.09%
O=C(OCC(=O)N1CCCC1=O)c1cc(S(=O)(=O)N2CCOCC2)ccc1Cl 17.8%
CCCn1c(N)c(C(=O)CSc2nc3ccccc3c(=O)n2-c2ccc(OC)cc2)c(=O)[nH]c1=O -0.2%
c1ccc(CNCc2ccc(CNCc3ccccc3)cc2)cc1 -8.05%
C/C=C/c1ccc(OCC(O)CN2CCCCCCC2)c(OC)c1 (stereo not given) 0.219%
O=C(Nc1ccc(Cl)cc1)Nc1nnc(/C=C/c2ccccc2)s1 -0.929%
COc1ccc(NC(=O)N2CCCC(c3nc(-c4ccc(F)cc4)no3)C2)cc1 (stereo not given) -2.8%

inhibition, active:
Cc1ccsc1C(=O)OCC(=O)c1cc(C)n(CC2CCCO2)c1C (stereo not given) 94%
N#C[C@@H]1N[C@@H](CO)[C@@H]1c1ccc(C#Cc2ccccc2F)cc1 -72.6% [at 25 µM]
Cc1cccc(-c2ccc(C3[C@@H]4CN(C(=O)Nc5ccc(C(F)(F)F)cc5)C[C@H]3N4)cc2)c1 (stereo not given in full) 55.5%
CC(=O)Nc1cccc(C(=O)OCC(=O)c2ccc3c(c2)OCO3)c1 90.8%
c1c2c(cc3sc(N4CCCCC4)nc13)OCCO2 99.7%
CN(C)CCNC(=O)c1ccc(Cl)c2cc3ccccc3nc12 80.1%
O=C(Nc1ccccc1)c1nnsc1S(=O)(=O)c1ccc(Cl)cc1 96.6%
N#C[C@@H]1[C@H](c2ccc(C#CC3CCCCC3)cc2)[C@@H](CO)N1S(=O)(=O)c1ccccc1 51.3%

inhibition, -2.62% (inactive) and -20.4% (active):
C/C=C/c1ccc(C2[C@H]3CNC[C@@H]2N3Cc2cccc(OC)c2)cc1 (stereo not given in full)

— PubChem BioAssay AID1053188 (Broad Institute, 2014)
